± gives the standard deviation of the averaged measurements.
Legend:
[1] = tested on: DLD1; assay: cell viability (CellTiter-Glo) relative to plate median (fraction of plate median); higher = more viable cells; conditions: 5 µM; treatment time 24 h; reporter: 7TFP
Outline: (§1)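 Each entry is a luminescence signal normalised to the plate median, averaged over independent replicates. The replicate count was two, and the cells were colorectal cancer lines with stable lentiviral TCF/Wnt firefly luciferase reporters exposed to library compounds at a final 5 µM for 24 h. Firefly luciferase and CellTiterGlo were measured on parallel plates.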

[2] = tested on: HCT116; assay: as above; conditions: 5 µM; treatment time 24 h; reporter: TCF4/Wnt
Outline: as §1

[3] = tested on: SW480; assay: as above; conditions: 5 µM; treatment time 24 h; reporter: 7TFP
Outline: as §1

[4] = tested on: DLD1; assay: TCF/Wnt firefly luciferase reporter signal relative to plate median (fraction of plate median); higher = higher Wnt reporter signal; conditions: 5 µM; treatment time 24 h; reporter: 7TFP
Outline: as §1

[5] = tested on: SW480; assay: as above; conditions: 5 µM; treatment time 24 h; reporter: 7TFP
Outline: as §1

COc1ccc(-c2cc(=O)c3ccccc3o2)cc1 gave a cell viability [1] of 1 ± 0.066, a cell viability [2] of 0.983 ± 0.11 and a cell viability [3] of 1.03. The “TCF/Wnt firefly luciferase reporter signal” value [4] was 1.28 ± 0.12 and the “TCF/Wnt firefly luciferase reporter signal” value [5] was 1.13 ± 0.18.

With CC(=O)Nc1cccc(O)c1 the cell viability [1] was 0.933 ± 0.17, the cell viability [2] was 1.1 ± 0.028 and the cell viability [3] was 1.03 ± 0.021. For the same compound, the “TCF/Wnt firefly luciferase reporter signal” value [4] was 0.949 ± 0.14 and the “TCF/Wnt firefly luciferase reporter signal” value [5] was 0.939 ± 0.13.

Work on CC(C)CC1NC(=O)C(NC(=O)c2ncccc2O)C(C)OC(=O)C(c2ccccc2)N(C)C(=O)C(C)NC(=O)C(C(C)C(C)C)N(C)C(=O)CN(C)C(=O)C2CCCN2C1=O (single isomer, unassigned; isomere) [Neoviridogrisein II (Isomere)] yielded a cell viability [1] of 0.904 ± 0.024, a cell viability [2] of 0.991 ± 0.07 and a cell viability [3] of 1.02 ± 0.03. The “TCF/Wnt firefly luciferase reporter signal” value [4] was 0.918 ± 0.1 and the “TCF/Wnt firefly luciferase reporter signal” value [5] was 0.937 ± 0.02.

COc1cccc2c1CCC1CC(=O)CC[C@]21C (stereo not given in full) showed a cell viability [1] of 1.06 ± 0.014, a cell viability [2] of 1.02 ± 0.086 and a cell viability [3] of 1.02 ± 0.035. The “TCF/Wnt firefly luciferase reporter signal” value [4] was 0.972 ± 0.016 and the “TCF/Wnt firefly luciferase reporter signal” value [5] was 1.04 ± 0.17.

Work on C=CC(N)CCC(=O)O (stereo not given) yielded a cell viability [1] of 1.06 ± 0.021, a cell viability [2] of 0.934 ± 0.086 and a cell viability [3] of 1.06. The “TCF/Wnt firefly luciferase reporter signal” value [4] was 0.952 ± 0.21 and the “TCF/Wnt firefly luciferase reporter signal” value [5] was 1.06 ± 0.092.

CC(=O)O[C@@H]1C[C@@]2(C)C(CC[C@@H]2C(C)=O)C2CCC3=CC(=O)CC[C@]3(C)C21 (stereo not given in full) gave a cell viability [1] of 0.943 ± 0.019, a cell viability [2] of 1.09 ± 0.042 and a cell viability [3] of 0.976 ± 0.024. The “TCF/Wnt firefly luciferase reporter signal” value [4] was 1.02 ± 0.031 and the “TCF/Wnt firefly luciferase reporter signal” value [5] was 0.965 ± 0.033.

Compound COc1ccc(C(=O)Oc2ccc(/C=N/NC(N)=O)cc2)cc1 [Anthramycin derivative (C16H15N3O4)] has a cell viability [1] of 1.2 ± 0.2, a cell viability [2] of 0.991 ± 0.07 and a cell viability [3] of 1.02 ± 0.071. For the same compound, the “TCF/Wnt firefly luciferase reporter signal” value [4] was 0.938 ± 0.12 and the “TCF/Wnt firefly luciferase reporter signal” value [5] was 1.05 ± 0.028.

For CC(=O)NCCCCCC(=O)O, the cell viability [1] was 0.987 ± 0.047, the cell viability [2] was 1.01 ± 0.027 and the cell viability [3] was 1.035 ± 0.0071. The “TCF/Wnt firefly luciferase reporter signal” value [4] was 1.01 ± 0.068 and the “TCF/Wnt firefly luciferase reporter signal” value [5] was 1.04 ± 0.07.

With CN(N=O)C(=O)N[C@H]1C(O)O[C@H](CO)[C@@H](O)[C@@H]1O (mixture of isomers) the cell viability [1] was 0.999 ± 0.03, the cell viability [2] was 1.03 ± 0.064 and the cell viability [3] was 1.08 ± 0.021. The “TCF/Wnt firefly luciferase reporter signal” value [4] was 0.962 ± 0.15 and the “TCF/Wnt firefly luciferase reporter signal” value [5] was 1.005 ± 0.0071.

With CN(C)[C@@H]1C(O)=C(C(N)=O)C(=O)[C@@]2(O)C(O)=C3C(=O)c4c(O)ccc(Cl)c4[C@@](C)(O)[C@H]3C[C@@H]12 the cell viability [1] was 1.05 ± 0.028, the cell viability [2] was 1.1 ± 0.085 and the cell viability [3] was 1.02 ± 0.014. For the same compound, the “TCF/Wnt firefly luciferase reporter signal” value [4] was 1.11 ± 0.13 and the “TCF/Wnt firefly luciferase reporter signal” value [5] was 0.99 ± 0.0042.

Cc1cc(-c2ccccc2)nnc1NCCN1CCOCC1 gave a cell viability [1] of 1.005 ± 0.0071, a cell viability [2] of 0.946 ± 0.077 and a cell viability [3] of 1.03 ± 0.014. For the same compound, the “TCF/Wnt firefly luciferase reporter signal” value [4] was 1.02 ± 0.035 and the “TCF/Wnt firefly luciferase reporter signal” value [5] was 1.05 ± 0.057.

Work on C/C=C/CCC(=O)c1c(C)c(O)c(O)c(C)c1O [Sohirnone C] yielded a cell viability [1] of 1.11 ± 0.05, a cell viability [2] of 0.995 ± 0.035 and a cell viability [3] of 1.05 ± 0.057. The “TCF/Wnt firefly luciferase reporter signal” value [4] was 1.07 ± 0.014 and the “TCF/Wnt firefly luciferase reporter signal” value [5] was 1.08 ± 0.071.

For COC(=O)N/N=C/c1c[n+]([O-])c2ccccc2[n+]1[O-], the cell viability [1] was 0.917 ± 0.13, the cell viability [2] was 0.998 ± 0.2 and the cell viability [3] was 0.974 ± 0.021. For the same compound, the “TCF/Wnt firefly luciferase reporter signal” value [4] was 0.919 ± 0.064 and the “TCF/Wnt firefly luciferase reporter signal” value [5] was 0.9245 ± 0.0092.

In the case of CC1=CC(=O)CC(C)(C)C1(O)/C=C/C(C)=C\C(=O)O (mixture of isomers) [ABSCISIC ACID (cis,trans; )], the cell viability [1] is reported as 1.05 ± 0.021, the cell viability [2] is reported as 1.1 ± 0.021 and the cell viability [3] is reported as 1.03 ± 0.064. For the same compound, the “TCF/Wnt firefly luciferase reporter signal” value [4] was 1.08 ± 0.092 and the “TCF/Wnt firefly luciferase reporter signal” value [5] was 1.18 ± 0.13.

COc1ccc(C(=O)c2ccc(O)cc2)c(O)c1O showed a cell viability [1] of 1.015 ± 0.0071, a cell viability [2] of 0.971 ± 0.028 and a cell viability [3] of 1.04 ± 0.078. The “TCF/Wnt firefly luciferase reporter signal” value [4] was 1.03 ± 0.028 and the “TCF/Wnt firefly luciferase reporter signal” value [5] was 1.06 ± 0.057.

— the supplement of paper PMC6522484
